# Hits are enriched below; roughly 12% of the tested compounds scored in any of these assays.
# BAZ2B block: qHTS Assay for Inhibitors of BAZ2B | Bromodomain adjacent to zinc finger domain protein 2B (Homo sapiens), Q9UIF8 | AlphaScreen BAZ2B-H3K14Ac peptide displacement | Potency, µM (titrated, usually from 114 µM), usual class: inhibitors | hit rate 4.4% among 360,000 | AID 504333, 2011; note: nearly all actives have a fitted effect of over 60% in size
#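 Protein-peptide AlphaScreen: BAZ2B 50 nM, b-H3K14Ac 50 nM, 1x PBS pH 7.4 + 0.01% Tween-20. Preincubation 30 min RT; cpd 30 min RT (top 110 uM); beads 20 min RT, light-protected.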
# G9a block: qHTS Assay for Inhibitors of Histone Lysine Methyltransferase G9a. Potency, µM (series often up to 102 µM), hits mostly inhibitors. AID 504332, 2011. hit rate 8.8% among 350,000. G9a H3K9 monomethylation, AlphaScreen, 2 h. Histone-lysine N-methyltransferase EHMT2 (Homo sapiens), Q96KQ7; note: nearly all actives have a fitted effect of over 75% in size
# Target sequence (Q96KQ7 913-1193 limits assumed): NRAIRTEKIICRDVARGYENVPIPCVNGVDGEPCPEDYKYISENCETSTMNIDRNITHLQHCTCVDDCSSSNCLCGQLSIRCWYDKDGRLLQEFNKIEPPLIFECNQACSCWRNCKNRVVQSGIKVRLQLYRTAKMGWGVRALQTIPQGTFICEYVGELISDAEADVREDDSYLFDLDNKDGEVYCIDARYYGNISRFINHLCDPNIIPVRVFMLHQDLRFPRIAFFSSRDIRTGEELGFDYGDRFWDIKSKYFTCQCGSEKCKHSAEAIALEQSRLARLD
#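 G9a (20 nM) was preincubated 15 min with compound, then reacted 2 h at room temperature with 500 nM biotin-H3K9 peptide and 20 µM SAM. Monomethyl-H3K9 detected by AlphaScreen using anti-H3K9me1 antibody.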
# JMJD2A Tudor: qHTS Assay for Inhibitors of JMJD2A-Tudor Domain; Potency, µM (titrated, usually from 114 µM), actives largely listed as inhibitors; hit rate 4.4% among 390,000; AID 504339, 2011; AlphaScreen JMJD2A-Tudor / H3K4me3 peptide binding; note: nearly all actives have a fitted effect of over 50% in size
# Sfp PPTase inh: qHTS Assay for Inhibitors of Bacillus subtilis Sfp phosphopantetheinyl transferase (PPTase); Potency, µM, most hits filed as inhibitors; Biochemical Sfp PPTase activity, qHTS; hit rate 3.5% among 310,000;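 note: the enzyme is Sfp with the accession as filed and its product quenches rhodamine fluorescence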
#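 Compounds were incubated with enzyme (final 15 nM) for 15 min at room temperature before substrate addition started the reaction. Fluorescence at 525 nm excitation, 598 nm emission was recorded immediately and after 30 minutes.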
# HP1b chromo inh: HTS for Inhibitors of HP1-beta Chromodomain Interactions with Methylated Histone Tails; Chromobox protein homolog 1 (Homo sapiens), P83916; AlphaScreen HP1-beta / biotin-H3K9me3 peptide binding; Potency, µM (top dose mostly 114 µM), hits mostly inhibitors; hit rate 0.56% among 390,000; note: nearly all actives have a fitted effect of over 70% in size
# Target sequence (P83916 whole entry, looked up): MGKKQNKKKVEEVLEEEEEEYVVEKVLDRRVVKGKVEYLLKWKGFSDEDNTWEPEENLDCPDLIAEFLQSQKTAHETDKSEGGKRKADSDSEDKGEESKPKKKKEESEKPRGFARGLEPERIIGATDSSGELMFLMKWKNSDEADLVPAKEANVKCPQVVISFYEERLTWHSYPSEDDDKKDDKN
#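 HP1-beta protein (50 nM final) preincubated 30 min at room temperature with biotinylated H3(1-18)K9me3 peptide (50 nM) in PBS pH 7.4, 0.01% Tween-20, then compound added for 30 min. AlphaScreen streptavidin donor/nickel chelate acceptor beads (10 ug/mL final), 30 min dark, luminescence read.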
# A number is an active result; i = inactive; ? = inconclusive; nt = no result shown; ! = not active in a repeat; [ ] = dose if it differs, or a comment. Calls come from the whole dose curve; as a rule, active = well fitted curve in the direction sought with a large enough effect; inconclusive = small, poorly fitted or top-dose-only effect, or another doubt; inactive = no such curve, though single readings can be large; an effect the other way counts as inactive or inconclusive.
SMILES,BAZ2B block,G9a block,JMJD2A Tudor,Sfp PPTase inh,HP1b chromo inh
CN1CCN(S(=O)(=O)c2cccc(C(=O)Nc3cc(Cl)ccc3N3CCOCC3)c2)CC1,i,16µM,i,nt,i
Cn1cc2ccc([N+](=O)[O-])cc2n1,i,i,i,i,i
O=C(O)CN1C(=O)C2C3CC(C2C1=O)C1C(c2ccc(Cl)cc2)c2sc(=O)[nH]c2SC31 (centres undefined),i,50µM,i,i,i
C#CCOCCOCCOCCNc1nc(N2CCN(C(=O)Cn3cc(CCO)nn3)CC2)nc(N2CCN(C(=O)[C@H](CCCCN)n3cc(CC(C)O)nn3)CC2)n1 (some centres undefined),nt,nt,89µM,nt,i
Nn1c(Cc2ccccc2F)nnc1SCn1nnc2ccccc2c1=O,i,25µM,i,i,i
O=C(C1CCCN(Cc2cccnc2)C1)N1CCCCC1 (centres undefined),22.4µM,3.98µM,?,50.1µM,?
Oc1ccccc1/C=N/n1c(-c2ccccc2)n[nH]c1=S,?,1.6µM,25µM,?,i
CCN(CC)c1ccc(NC(=O)c2ccccc2Br)cc1S(=O)(=O)Nc1ccccc1OC,?,1.3µM,18µM,3.2µM,6.3µM
CC(=O)c1cc(CN2CCC(n3nccc3NC(=O)c3ccccc3C)CC2)cs1,i,i,i,i,i
COc1ccc(N(CC(=O)NCc2cccs2)S(=O)(=O)c2ccc(F)cc2)cc1,i,i[12.7 µM],i,nt,i
O=C1[C@H]2[C@H](ON3CCCC[C@H]23)C(=O)N1c1cccc(C(F)(F)F)c1,i,i,i,i,i
CCOC(=O)c1ccc(NC(=O)Nc2ccc3snnc3c2)cc1,i,i,i,nt,i
CC1=NOC(=O)/C1=C/c1ccc(O)c(Cl)c1,50µM,50µM,i,i,i
Oc1[nH]c2ccccc2c1N=NC(=S)N1CCOCC1,22µM,32µM,7.1µM,i,i
Oc1cccc(C2c3[nH]c4ccccc4c3CCN2Cc2ccoc2)c1 (centres undefined),?,i,?,i,i
S=P(N1CC1)(N1CC1)N1CC1,i,7.9µM!,i,i,?
CCC(NC(=O)Nc1cccc(C)c1)c1c(-n2cccc2)sc2c1CCN(C)C2 (centres undefined),i,i,?,nt,i
CCOC(=O)c1ccc(-n2c(CCC(=O)O)ccc2-c2cccs2)cc1,?,22µM,?,25µM,?
N#CC1=C(SCc2ccccc2)NC(=O)CC1c1ccccc1 (centres undefined),i,i,i,i,i
CCOC(=O)c1cc(-c2ccc(/C=C3/C(=O)N(c4ccc(C(=O)O)cc4)N=C3C)o2)ccc1Cl,17.8µM,7.08µM,14.1µM,i,?
COc1cc(C)c(C)cc1S(=O)(=O)N1CCCCC1c1cccnc1 (centres undefined),i,i,i,i,i
Cc1ccc2c(=O)c(C(=O)c3ccc(F)cc3)cn(CC(=O)NCc3ccco3)c2n1,50µM,50µM,?,i,i
Cc1ccc(C(C)C)c(OCC(O)CN2CC(C)OC(C)C2)c1 (centres undefined),i,i,i,i,i
COc1cc2c(cc1OC)CN(C(C)C(=O)N1CCc3ccccc31)CC2 (centres undefined),56µM,?,i,?,i
CC(C)CN(C(=O)c1cccc([N+](=O)[O-])c1)c1c(N)n(CC(C)C)c(=O)[nH]c1=O,i,50µM,i,i,i
SMILES,BAZ2B block,G9a block,JMJD2A Tudor,Sfp PPTase inh,HP1b chromo inh
COc1ccc(NC(=O)C(C)n2nnc3sc(-c4ccccc4)cc3c2=O)cc1Cl (centres undefined),i,2.82µM,79.4µM,nt,?
Cc1ccccc1C(=O)NC1CCN(C(=O)N2CCOCC2)CC1,i,i,i,i,i
CCOC(=O)c1sc(S(C)(=O)=O)c2c1CCc1conc1-2,i,56µM,i,i,i
COc1ccc(N2C(=O)CCC(C(C)=O)=C2C)cc1,i,i,i,i,i
COc1ccc(-c2c(C3C4C=CCCC4(C)C(=O)N3Cc3ccccc3)ccc3ccccc23)cc1 (centres undefined),nt,nt,i,i,i
O=C(CCn1c(=O)[nH]c2ccsc2c1=O)N(CCc1ccccc1)Cc1ccccc1,i,?,i,i,i
COc1ccccc1Cc1nc2ccccc2n1S(=O)(=O)c1ccc(Cl)cc1,i,25µM,i,i,i
COC(=O)c1ccc(/C=N/Nc2nc(-c3ccc(C)cc3)cs2)cc1,i,79.4µM,i,i,i
S=C1SCN(Cc2ccco2)CN1Cc1ccco1,i,i,i,?,i
Cc1ccc(SCCCCN2CCOCC2)cc1,i,i,i,i,i
Cc1nc2c3ccccc3[nH]c(=O)n2n1,i,i,i,i,i
O=C(CSc1nc2scc(-c3ccccc3)c2c(=O)[nH]1)NC1CCCCC1,i,i,nt,i,nt
O=C(CSc1nc2ccccc2[nH]1)NCC1CCCO1 (centres undefined),i,32µM,i,i,i
O=C(COc1ccccc1)Nc1ccc(S(=O)(=O)NCc2ccco2)cc1,?,50.1µM,50.1µM,i,i
COc1ccc(-n2nc3c(c2NC(=O)CCCCl)CSC3)cc1,i,i,i,i,i
CCN1CCCc2cc(CN(CCN3CCOCC3)C(=O)Nc3ccc(C)c(C)c3)ccc21,45µM,8.9µM,28µM,i,?
Cc1ccc2c(CN3CC(C)CC(C)C3)cc(=O)oc2c1 (centres undefined),i,i,i,i,i
O=C1CN(C(=O)COc2ccccc2F)c2ccccc2N1,i,50µM,i,i,i
O=C1C(=Cc2ccc(Br)o2)C(=O)c2ccccc21,13µM,20µM,7.9µM,56µM,?
COc1ccc([C@]23Cc4cc(OC)c(OC)cc4C(O2)c2c(c4ccccc4oc2=O)O3)cc1,10µM,?,nt,i,nt
C=CCNC(=O)CN1CCC(O)(c2ccc(F)cc2)CC1,i,i,i,i,i
O=C(Nc1cc(N2CCOCC2)ncn1)NC1(C(F)(F)F)Oc2ccccc2O1,i,2.2µM,89µM,i,i
Cc1[nH]c2ccccc2c1/C=C/c1nc2ccccc2c(=O)n1-c1ccc([N+](=O)[O-])cc1,i,i,i,i,i
Cc1ccc(C)c(NC(=O)CSc2nncn2C)c1,i,i,i,i,i
Clc1cc2c(c(Cn3cnc4ccccc43)c1)OCOC2,i,i,i,i,i
C=CCSc1nc2c(c(=O)[nH]c(=O)n2C)n1C/C=C(/C)Cl,i,i,i,i,i
COc1ccc(C(=O)COc2ccc(C)cc2NC(C)=O)cc1,i,i,i,i,i
CC(=O)c1nc(N2C(=O)CC(Cc3cc(C)cc(C)c3)C2=O)sc1C (centres undefined),i,45µM,i,i,i
CC1(C)C(=O)N(CCN2CCC(C(=O)c3ccc(F)cc3)CC2)c2ccccc21,i,20µM!,i,nt,i
